Assay results: PubChem BioAssay AID1159554 (Broad Institute, 2015)
The whole screen tested about 94,000 compounds, of which about 2,100 (2.2%) were called active. Cut-off read from the data, not from the text of the source: active = activity change below about -80%; inconclusive = no clear call, values can overlap the other calls; inactive = above that. What follows is part of a selection rich in actives, with near analogues and random picks from the rest.

Assay: Dd2 malaria parasite growth inhibition – SYBR Green fluorescence, single dose replicates, primary screen (AID 1159554)
Conditions: P. falciparum Dd2 growth, 72 h, at 10 µM, active compounds read low

Structure (SMILES)	activity change
CCS(=O)(=O)N1[C@H](CO)[C@@H](c2ccccc2)C12CN(C(=O)C1CCC1)C2	35.7% (inactive)
CNC[C@H]1OCCCC[C@H](C)Oc2ccc(NC(=O)Nc3ccc(C(F)(F)F)cc3)cc2C(=O)N([C@H](C)CO)C[C@@H]1C	-14.8% (inactive)
COc1cccc(-c2ccc([C@@H]3[C@@H](CO)N(C(=O)c4ccccn4)[C@H]3C#N)cc2)c1	-11.6% (inactive)
Cc1ccc(S(=O)(=O)N(C)C[C@H]2OCCCC[C@H](C)Oc3ccc(NS(=O)(=O)c4c(C)noc4C)cc3C(=O)N([C@H](C)CO)C[C@@H]2C)cc1	-35.7% (inactive)
C[C@H](O)C#Cc1ccc2c(c1)O[C@@H](CN(C)C(=O)C1CC1)[C@H](C)CN([C@H](C)CO)S2(=O)=O	2.01% (inactive)
CCCNC(=O)N1CC2(C1)CN(Cc1cccc(F)c1)[C@@H](CO)c1[nH]c3cc(OC)ccc3c12	-63.2% (inactive)
C[C@@H]1CN([C@H](C)CO)C(=O)c2cccc(NC(=O)c3cnccn3)c2O[C@@H]1CN(C)Cc1ccc(C(=O)Nc2ccccc2N)cc1	-88.3% (active)
COc1ccc2c3c(n(C)c2c1)[C@H](CO)N(C(=O)Nc1c(C)noc1C)CC31CN(CC2CC2)C1	-7.59% (inactive)
CO[C@@H]1CN(C)C(=O)c2cc(NC(=O)C3CCOCC3)ccc2OC[C@H](C)N(Cc2cccnc2)C[C@@H]1C	14.9% (inactive)
CNC[C@H]1Oc2cc(C#Cc3ccccc3)ccc2S(=O)(=O)N([C@@H](C)CO)C[C@@H]1C	-85% (active)
CN1C(=O)c2cc(NC(=O)c3cccc(F)c3)ccc2OC[C@H]2O[C@@H](CC(=O)NCc3ccccc3Cl)CC[C@@H]21	-47.4% (inactive)
Cc1ccc(S(=O)(=O)N2C[C@@H](O)COC[C@@H]3O[C@H](CC(=O)NCCCN(C)C)CC[C@H]32)cc1	-1.46% (inactive)
N#C[C@@H]1[C@H](c2ccccc2C2=CCCCC2)[C@@H](CO)N1S(=O)(=O)c1cccc(F)c1	-43.9% (inactive)
COc1ccc(NC(=O)Nc2ccc3c(c2)C(=O)N([C@H](C)CO)C[C@H](C)[C@H](CN(C)Cc2ccncc2)OCCCC[C@H](C)O3)cc1	29.4% (inactive)
CCc1sc(N2[C@@H](C#N)[C@@H](c3ccccc3-c3ccccc3)[C@@H]2CO)nc1C	-83.4% (active)
C[C@@H]1CN([C@@H](C)CO)C(=O)c2cc(NC(=O)Cc3ccccc3)ccc2O[C@@H](C)CCCCO[C@@H]1CN(C)C(=O)Nc1ccccc1	-51.5% (inactive)
COc1ccc2c3c([nH]c2c1)[C@H](CO)N(Cc1ccccc1OC)CC31CCN(S(=O)(=O)c2ccccc2)CC1	-79.1% (inactive)
Cc1ccc(S(=O)(=O)Nc2ccc3c(c2)C(=O)N([C@@H](C)CO)C[C@@H](C)[C@@H](CN(C)Cc2ccc(C(=O)Nc4ccccc4N)cc2)O3)cc1	-61.1% (inactive)
C[C@@H]1CN([C@@H](C)CO)C(=O)c2cccc(NC(=O)c3cnccn3)c2O[C@H]1CN(C)Cc1ccc(C(=O)O)cc1	-5.79% (inactive)
Cc1ccc(-c2ccccc2[C@H]2[C@@H](C#N)N(c3ncc(-c4ccccc4)s3)[C@@H]2CO)cc1	-65.2% (inactive)

Structure (SMILES)	activity change
CC(=O)N(C)C[C@@H]1Oc2cc(C#Cc3ccccc3F)ccc2S(=O)(=O)N([C@@H](C)CO)C[C@@H]1C	-36.8% (inactive)
COc1ccc(NC(=O)Nc2ccc3c(c2)[C@H]2C[C@H](CC(=O)NC4CCCC4)O[C@@H](CO)[C@H]2O3)cc1	4.95% (inactive)
COc1ccc(CN(C)C[C@H]2Oc3ccc(NS(=O)(=O)c4ccc(Cl)cc4)cc3CC(=O)N([C@@H](C)CO)C[C@H]2C)cc1	12.9% (inactive)
C[C@@H]1CN([C@@H](C)CO)S(=O)(=O)c2ccc(C#CC(C)(C)O)cc2O[C@H]1CN(C)C(=O)CN(C)C	31.6% (inactive)
C[C@H](CO)N1C[C@H](C)[C@@H](CN(C)Cc2cccc(F)c2)Oc2cc(C#CC3CC3)ccc2S1(=O)=O	-15.8% (inactive)
CCCNC(=O)N1[C@H](CO)[C@H]2c3ccccc3N(C(=O)Nc3cccc(Cl)c3)C[C@H]21	6.16% (inactive)
CNC(=O)C[C@@H]1CC[C@@H]2[C@@H](COc3ccc(NC(=O)c4ccc5c(c4)OCO5)cc3C(=O)N2C)O1	-13.2% (inactive)
C[C@@H]1CN([C@@H](C)CO)S(=O)(=O)c2ccc(-c3cccc(C#N)c3)cc2O[C@@H]1CN(C)Cc1cccc(F)c1	-39.8% (inactive)
O=C(CC1CC1)N[C@@H]1C[C@@H]2O[C@H](CO)CC[C@@H]2O[C@@H]1CCc1ccc(C#Cc2ccccc2)cc1	-36.1% (inactive)
O=C(C[C@H]1CC[C@@H](NC(=O)CC2CC2)[C@@H](CO)O1)NCc1ccccc1	10.8% (inactive)
COC(=O)C[C@H]1CC[C@H](NC(=O)Nc2ccc(C(F)(F)F)cc2)[C@H](CO)O1	21.3% (inactive)
O=C(NC[C@@H]1[C@H](c2ccccc2)[C@H](CO)N1CC1CCCC1)c1cccnc1	-5.05% (inactive)
C[C@@H]1CN([C@H](C)CO)S(=O)(=O)c2ccc(C#Cc3ccccc3F)cc2O[C@@H]1CN(C)C(=O)c1ccc2c(c1)OCO2	-67% (inactive)
CC(C)NC(=O)N(C)C[C@H]1Oc2cc(-c3cncnc3)ccc2S(=O)(=O)N([C@@H](C)CO)C[C@H]1C	-83.1% (active)
CN1C(=O)c2cc(NC(=O)C3CCCC3)ccc2OC[C@H]2O[C@H](CC(=O)NCc3ccccc3F)CC[C@H]21	-16.4% (inactive)
C[C@@H]1CCCCO[C@H](CN(C)C(=O)Nc2ccccc2)[C@H](C)CN([C@H](C)CO)C(=O)c2cc(NC(=O)Nc3ccccc3)ccc2O1	-88.7% (active)
C[C@@H]1CCCCO[C@H](CN(C)CC2CCCCC2)[C@H](C)CN([C@H](C)CO)C(=O)c2cc(NC(=O)Nc3ccc(F)cc3)ccc2O1	-79.8% (inactive)
COc1ccc2c3c([nH]c2c1)[C@@H](CO)N(Cc1ccccc1)CC31CCN(Cc2cncnc2)CC1	-91.1% (active)
COc1ccccc1-c1ccc2c(c1)O[C@H](CN(C)S(=O)(=O)c1ccc(C)cc1)[C@@H](C)CN([C@H](C)CO)S2(=O)=O	-80.6% (active)
Cn1cnc(S(=O)(=O)N2C[C@@H](O)COC[C@@H]3O[C@H](CC(=O)NC4CCC4)CC[C@H]32)c1	8.29% (inactive)
